Laboratory results reported in PubChem BioAssay (NCI).
Compounds without any hit were thinned out: in the full panel of roughly 79,000, 15% have a hit. Rule as the data show it: active = growth inhibition above about 70%; inactive = the rest.

How the values were obtained:
[1] = NCI Yeast Anticancer Drug Screen. Data for the rad50 strain (AID 155);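 also: 0% = growth of vehicle-only cultures of the same strain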; settings: S. cerevisiae rad50 strain growth inhibition; at 50.0 µM; hits give high values
Summary of the method: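 Vehicle-treated cultures provide the reference for the growth inhibition reported for compound-exposed, repair-deficient yeast.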

[2] = NCI Yeast Anticancer Drug Screen. Data for the mec2-1 strain (AID 157); settings: S. cerevisiae mec2-1 strain, at 50.0 µM, hits give high values
Summary of the method: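 Cells of the genetically defined mec2-1 yeast strain are incubated with test compound. Inhibition of growth is calculated against vehicle-treated controls.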

[3] = NCI Yeast Anticancer Drug Screen. Data for the sgs1 mgt1 strain (AID 161);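 also: 0% = growth of cultures given vehicle only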; settings: S. cerevisiae sgs1 mgt1 strain, at 50.0 µM, hits give high values
Summary of the method: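 Mutant yeast exposed to compound; growth scored against vehicle-only wells.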

[4] = NCI Yeast Anticancer Drug Screen. Data for the cln2 rad14 strain (AID 165);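 also: 0% = growth equal to vehicle treated cultures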; settings: S. cerevisiae cln2 rad14 strain, at 50.0 µM, hits give high values
Summary of the method: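 The screen exposed genetically defined yeast (cln2 rad14) to test compounds and scored growth inhibition relative to vehicle-treated controls.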

[5] = NCI Yeast Anticancer Drug Screen. Data for the bub3 strain (AID 167); settings: S. cerevisiae bub3 mutant strain, at 50.0 µM, hits give high values
Summary of the method: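 Mutant yeast screening strain plus compound; vehicle-treated cultures serve as the 0% inhibition reference.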

[6] = NCI Yeast Anticancer Drug Screen. Data for the mlh1 rad18 strain (AID 175); settings: S. cerevisiae mlh1 rad18 strain growth inhibition; at 50.0 µM; hits give high values
Summary of the method: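 Compound-treated yeast growth, normalised to vehicle controls. Strain bears defined DNA repair mutations.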

Measured: growth inhibition

CC1(C)OC(=O)C(=Cc2ccc(-c3ccccc3[N+](=O)[O-])o2)C(=O)O1
inactive: [1] 3.05% | [2] 6.25% | [3] 31% | [4] 23.6% | [5] 29.5% | [6] 26.6%

CC[C@@]12CCC(=S)N(CCSc3ccccc3)[C@@H]1c1c(n(S(=O)(=O)c3ccc(OC)cc3)c3ccccc13)CC2
inactive: [1] -38% | [2] -18.1% | [3] 0.3% | [4] -15.9% | [5] 0.7% | [6] -5.3%

CNc1nc2c(s1)c1c(O)c3c(O)c(C)c4c(c32)C(=O)C(C)(O/C=C/C(OC)C(C)C(OC(C)=O)C(C)C(O)C(C)C(O)C(C)/C=C/C=C(/C)C(=O)N1)O4 (centres undefined)
inactive: [1] 14.1% | [2] 13.8% | [3] 9.1% | [4] 9.7% | [5] 21.2% | [6] 20.5%

CN(C)S(=O)(=O)c1ccc(NC(=O)OC(C)(c2ccccc2)C2CCCCC2)cc1 (centres undefined)
inactive: [1] 17.4% | [2] 2% | [3] 4.05% | [4] 7.75% | [5] 1.35% | [6] 4%

Cc1cc(C)c2[nH]c(=O)c(Br)c(C)c2c1
inactive: [1] 29.8% | [2] 11.8% | [3] 34.2% | [4] 22.1% | [5] 3.85% | [6] 19.4%

COc1ccccc1C(c1ccccc1OC)c1ccccc1C(=O)O
inactive: [1] 14.5% | [2] -3.35% | [3] 5.75% | [4] 15% | [5] 6.05% | [6] 26.9%

CC(C)C1OC2(C)OC(=N)C1(C#N)C(C#N)(C#N)C2C (centres undefined)
inactive: [1] -0.75% | [2] 2.2% | [3] -18.5% | [4] -10.7% | [5] -17.5% | [6] -13.8%

COc1ccc(C23C(=O)c4ccccc4N2O[C@H]2C(=O)N(c4ccccc4)C(=O)[C@H]23)cc1 (some centres undefined)
inactive: [1] -22.2% | [2] 20.1% | [3] -36.5% | [4] 7.9% | [5] -30.6% | [6] -21.1%

COc1cc(C(=O)Nc2ccc(S(=O)(=O)Nc3nc(C)cc(C)n3)cc2)cc(OC)c1OC
inactive: [1] -10.7% | [2] -21.9% | [3] -6.65% | [4] 10.7% | [5] -4.9% | [6] -10.4%

COC(=O)[C@H](Cc1ccccc1)NP(=O)(OCCC#N)OCC1OC(n2cc(C)c(=O)[nH]c2=O)CC1N=[N+]=[N-] (some centres undefined)
inactive: [1] 0.95% | [2] -13.1% | [3] -19.3% | [4] -20% | [5] -19.9% | [6] -35.8%

CC(NC(=O)OCc1ccccc1)C(=O)Nc1ccc(C(=O)O)c(O)c1 (centres undefined)
inactive: [1] 5.55% | [2] -5.1% | [3] 11.9% | [4] -9% | [5] 45.1% | [6] -10.8%

O=C(O)C1CC=CCC1C(=O)Nc1cccc(O)c1 (centres undefined)
inactive: [1] -16.9% | [2] -30.8% | [3] -51.7% | [4] 38.5% | [5] -40% | [6] 6.25%

CC(Cc1ccco1)C(=O)O (centres undefined)
inactive: [1] 9.2% | [2] 15.4% | [3] -0.3% | [4] -14% | [5] 1.9% | [6] -11.2%

CC(=O)Nc1cc(C(C)=O)ccc1O
inactive: [1] 0.95% | [2] -0.5% | [3] -3.95% | [4] -32.7% | [5] -14% | [6] 6.6%

CN(Cc1cnc2nc(N)nc(N)c2n1)c1ccc(C(=O)NC(CCC(=O)OCc2cc3c(cc2Cl)OCO3)C(=O)OCc2cc3c(cc2Cl)OCO3)cc1 (centres undefined)
inactive: [1] 16.9% | [2] 58.3% | [3] 42% | [4] 44.6% | [5] -8.6% | [6] 46.2%

COc1cc2c(cc1OC)C(CS(C)=O)Cc1cc(OC)c(OC)cc1N(C)CCC2 (centres undefined)
inactive: [1] 10.5% | [2] 19.4% | [3] 14.2% | [4] 10.6% | [5] -1.55% | [6] 29.9%

C=CCOc1ccccc1C
inactive: [1] -21.9% | [2] -29.9% | [3] -0.85% | [4] 8.1% | [5] -21.7% | [6] -14.9%

NC1=Nc2ccccc2Sc2nnc(-c3ccc(Cl)cc3)n21
inactive: [1] 1.75% | [2] -3.25% | [3] -11.8% | [4] -3.3% | [5] -15.2% | [6] 4.6%

COC(=O)C(C#N)=C(C)C
inactive: [1] 2.3% | [2] -23.6% | [3] 16.9% | [4] 19.9% | [5] 0.05% | [6] 7.95%
